Only some compounds are listed: those with a hit (about 20% of all), similar ones and a draw of the others.
CHX counter: affects cycloheximide protein synthesis inhibition readout, counter-screen; max response, %; AID 2314; cell reporter, cycloheximide protein synthesis inhibition counterscreen; actives 12% (n = 300,000); in the data active means max response mostly above about 13%, no sharp cut-off; inactive means mostly below about 14%; further: read at 38.3 µM for the half of the compounds with a filed dose; 0% is about no effect
Pf growth 96h: P. falciparum growth inhibition at 96 hour, primary screen for plastid delayed-death inhibitors; P. falciparum luciferase reporter growth, 96 h; Potency, µM (titrated, usually from 28.7 µM), without a hit: at the highest dose activity change, negative = inhibition, hits mostly inhibitors; actives 6.9% (n = 320,000); further: potency means the concentration at half of the fitted maximal effect; on the % scale 0 is the no-effect control and ±100 the full control effect
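Cell-based qHTS: luciferase-tagged P. falciparum in erythrocytes (2% hematocrit, 0.05% parasitemia final) incubated with compounds for 96 hours, 37 C, 5% CO2; luciferase detection reagent then added and luminescence measured.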
HCMV antiviral: inhibitors of human cytomegalovirus. HFF cells, HCMV-luciferase reporter, 72 h; stronger effect = lower value. activity change, negative = inhibition, % at 57.5 µM. actives 4.5% (n = 410,000); in the data active means activity change below about -60%; inconclusive means no clear call, values can overlap the other calls; inactive means above about -39%; further: on the % scale 0 is the no-effect control and ±100 the full control effect
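After 16 h attachment at 37C, HFF cells received test compound and HCMV-luciferase (1 PFU/cell); reporter luminescence read 72 h later, data normalized against buffer-only and known inhibitor Salinomycin.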
Pf growth 48h: inhibits P. falciparum growth in the first generation, 48 h | P. falciparum luciferase growth in erythrocytes, 48 h | Potency, µM (titrated, usually from 28.7 µM), without a hit: top-dose activity change, negative = inhibition, hits mostly inhibitors | actives 5.9% (n = 310,000) | AID 504832; further: potency means the concentration at half of the fitted maximal effect; on the % scale 0 is the no-effect control and ±100 the full control effect
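Compounds are pin-transferred into medium, infected erythrocytes (2% hematocrit, 0.1% parasitemia final) are added, and plates sit one parasite generation at 37 C in 5% CO2. Detection reagent is then added and luminescence measured.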
Shiga inhibitor: blocks Shiga toxin action in Vero cells. Vero cells, Shiga toxin protein synthesis inhibition reporter. inhibition, % at 38.7 µM. actives 9.2% (n = 290,000). AID 2315; in the data active means inhibition mostly above about 28%, no sharp cut-off; inactive means mostly below about 43%; further: 0% is about no effect
An asterisk follows results filed as active; ? = inconclusive; nt = not tested or not shown; + = active, no number; ! = not active in a repeat; [ ] = another dose, or the depositor's remark. Unless noted, the call rests on the fitted dose curve; in most records, active means well fitted inhibition curve with a large enough effect; inconclusive means small, poorly fitted or top-dose-only effect, or another doubt; inactive means no such curve, though single readings can be large or run the other way.

SMILES	CHX counter	Pf growth 96h	HCMV antiviral	Pf growth 48h	Shiga inhibitor
Cc1cccc(Cn2c(=O)n(CCc3ccccc3)c(=O)c3sc4ccccc4c32)c1	nt	nt	-95.5*	nt	nt
O=C1c2cccc3c([N+](=O)[O-])ccc(c23)C(=O)N1c1ccc(Cl)cn1	-1.6	154.3%	-105.1*	-0.6%	-21.2
O=C(NC1CCCCCCC1)c1ccc(Br)o1	24.9*	54.9%	19.9	4.7%	83.5*
COc1cc2c(cc1OC)CN(C(=O)CN1C(=O)c3ccc([N+](=O)[O-])cc3C1=O)CC2	nt	83.1%	-6.2	0.5%	nt
CCOC(=O)C(C(C)C)C(N)Cc1ccc(F)cc1 (centres undefined)	-0.9	32.7%	-3.5	-12.2%	-3.5
CC1=Nc2cc(C(=O)O)ccc2Sc2ccc(C)cc21	20.1*	?	-10.7	-4.7%	35.5
Cc1ccc(C(=O)COC(=O)CNC(=O)c2ccccc2)s1	nt	18.1%	0.1	29.1%	nt
CN(C)c1ccc(C(=O)OCC(=O)N2CCCC2)cc1	31.9*	78.0%	6.8	40.0%	53.4*
NC12CC3CC(C1)CC(O)(C3)C2	-3.0	10.4µM*	19.4	15.2%	-20.2
Cc1ccc2nc(-c3ccc(SCC(=O)Nc4nc(C)cs4)nc3)[nH]c2c1	32.0*	0.0%	-34.1	11.6%	50.5
COc1cccc(C2c3[nH]c4ccccc4c3C[C@H]3C(=O)N(c4ccccc4C(=O)N4CCC[C@H]4C(=O)O)C(=O)N23)c1 (some centres undefined)	-0.3	?	34.4	?	-6.2
O=C(Nc1nc2ccc(S(=O)(=O)N3CCCCC3)cc2s1)C1CCCO1 (centres undefined)	-1.6	10.4%	-8.3	-12.1%	-11.1
COc1cccc(-c2cc(C(=O)Nc3ccccc3SC)no2)c1	36.2*	16.3%	5.4	140.1%	34.8*
COc1ccc(S(=O)(=O)N/N=C(/C)c2ccco2)cc1	55.6*	?	27.9	6.4%	130.2*
COc1cccc(-c2nc(CS(=O)CC(=O)N3CCC4(CC3)OCCO4)c(C)o2)c1 (centres undefined)	-1.6	4.3%	-16.9	29.3%	-6.5
CCCC1OC2CC3C4CCC5=CC(=O)C=CC5(C)C4C(O)CC3(C)C2(C(=O)O)O1 (centres undefined)	1.7	-65.6%	32.1	8.0%	-3.6
Cc1ccc(N(CC(=O)NCc2cccnc2)S(C)(=O)=O)cc1C	1.3	4.15µM*	24.8	11.2%	-12.9
CN1C2CCC1/C(=C/c1ccccn1)C(=O)/C2=C\c1ccccn1	-5.9	0.465µM*	-101.4*	0.657µM*	-8.1
O=C(O)COCC(=O)N1CCCN(c2ccc(C(F)(F)F)cn2)CC1	-4.5	24.5%	27.1	0.1%	-9.5
CCCCNC(=O)c1ccc2c(c1)ncn2C1CCCCC1	11.8	?	-3.2	?	-4.2
O=C(Nc1cccc([N+](=O)[O-])c1)c1ccc(CN2CCOCC2)cc1	39.0*	11.7µM*	-8.5	145.0%	84.7*
COc1ccc(-c2ccc3sc4ccccc4c(=O)c3c2)cn1	nt	nt	-35.8	nt	nt
CCOc1cc(C(=O)OCc2cccc(OC)c2OC)ccc1OCC(=O)N1CCOCC1	nt	?	-26.0	?	nt
COc1ccc(OC)c(NC(=O)C2=C(C)Nc3ncnn3C2c2cccs2)c1 (centres undefined)	-4.3	-17.7%	-23.0	-13.6%	-1.2
Cc1cc(C)c(NC(=O)CCc2c(C)noc2C)c(C)c1	nt	14.4%	?	0.2%	nt
SMILES	CHX counter	Pf growth 96h	HCMV antiviral	Pf growth 48h	Shiga inhibitor
CC(C)(C)c1nnc(SCC(=O)Nc2ccc(N3CCCCC3)cc2)n1N	nt	172.0%	37.6	139.1%	nt
Cc1ccc(CSCC(=O)N2CCN(c3ccc(F)cc3)CC2)cc1	-2.9	22.7%	-66.5*!	26.4%	-24.3
CCOC(=O)N1CCN(C(=O)COc2cccc3c2CCN(Cc2ccc(F)cc2)C3=O)CC1	0.4	?	-66.7*	-26.8%	10.1
Cc1c2cnn(CC(=O)NC3CCCC3)c(=O)c2c(C)n1Cc1ccccc1	28.9*	21.4%	27.0	54.9%	76.9*
Cc1cc(C)cc(-n2ccn(CC(=O)Nc3cc(C)ccc3C)c(=O)c2=O)c1	nt	nt	43.9	nt	nt
CCC(=O)N1CCc2cc(S(=O)(=O)NC(Cc3ccccc3)C(=O)Nc3cccc(OC)c3)ccc21 (centres undefined)	nt	nt	6.1	nt	nt
OC(CNC1CCCc2ccccc21)COc1ccc2ccccc2c1 (centres undefined)	-4.4	?	0.3	?	-8.2
CN(CC(=O)Nc1ccc(Cl)cc1)CC(=O)N1CCc2ccccc21	nt	nt	-5.1	nt	nt
COc1ccc(-c2cc(-c3ccccc3)c(C#N)c(=S)[nH]2)cc1	-4.2	0.8%	-24.2	12.7%	-10.9
C/C(=N\NC(=O)c1ccccn1)c1ccc(C(=O)O)s1	45.0*	-1.7%	37.7	92.2%	74.2*
CN(C)CCCN1c2ccc(O)cc2Sc2ccc(Cl)cc21	nt	nt	-36.1	nt	nt
Cc1c(Cl)cccc1Nc1ccccc1C(=O)O	-3.7	13.5µM*!	21.1	?	-7.3
Cc1cc(C(=O)OCC(=O)Nc2c(F)cccc2F)c(C)n1-c1ccccc1	55.5*	-5.6%	-31.9	40.2%	109.5*
O=C(Nc1cccc(-c2cn3ccccc3n2)c1)c1cc2ccccc2oc1=O	59.3*	0.0%	15.1	-11.6%	71.4*
Nc1ccc(-n2nnnc2CN2CCOCC2)cc1	-2.0	?	4.9	19.0%	-1.7
COC(=O)c1c(-c2cccs2)csc1NC(=O)c1cccc(Cl)c1	nt	nt	58.6	nt	nt
COc1ccc(-n2nc3cc(C)c(NC(=O)Cc4ccc(Cl)cc4)cc3n2)cc1	nt	nt	34.7	nt	nt
CCN(CC)C(=O)c1oc2ccc(S(=O)(=O)N3CCCCCC3)cc2c1C	-1.9	nt	?	?	-5.5
CC(=O)c1csc(-c2ccccc2)n1	15.9*	15.5%	-29.7	4.6%	41.1*
Cc1ccccc1C(=O)N1N=C(c2ccc(NS(C)(=O)=O)cc2)CC1c1cccs1 (centres undefined)	4.6	1.65µM*	-24.2	?	-0.6
O=C(C1=C[C@H](c2ccc(C(F)(F)F)cc2)C[C@H](OCCCCO)O1)N1CCN(Cc2ccc3c(c2)OCO3)CC1	-1.1	3.7µM*	-6.1	5.86µM*	-8.2
CCN(CC)C(=O)c1oc2ccc(S(=O)(=O)N3CC(C)CC(C)C3)cc2c1C (centres undefined)	2.3	45.4%	-87.9*	?	25.1
CC(=O)Nc1ccc2nc3c(=O)n(C)c(=O)n(C)c3nc2c1C	nt	nt	1.1	nt	nt
CCOc1cc(N2CCOCC2)c(OCC)cc1NC(=O)[C@H](C)NC(=O)c1ccco1	8.2	?	21.5	-5.6%	0.5
CC(C)Nc1cc(N2CCN(C3CCCCC3)CC2)c2noc3c2c1C(=O)c1ccccc1-3	nt	nt	52.6	nt	nt
SMILES	CHX counter	Pf growth 96h	HCMV antiviral	Pf growth 48h	Shiga inhibitor
COC(=O)Nc1nc2ccc(Br)cc2s1	16.0	33.2%	-36.6	32.2%	26.5
COc1ccc2nc(NC(=O)C3CCCN3S(=O)(=O)c3ccc(C)cc3)sc2c1 (centres undefined)	2.7	?	-35.2	?	2.6
CCSc1nnc(CSc2ncccn2)n1C	-4.5	?	-27.1	?	-11.8
C/C(=N\NC(=O)CCCNc1ccc(C)cc1)c1ccccn1	-2.5	?	-66.8*	?	-3.9
CC(NC(=O)C(=O)N1CCOCC1)C(c1cccs1)N1CCN(c2ccccc2F)CC1 (centres undefined)	5.6	?	9.7	?	-3.5
CCN(CC)C(=O)c1ccc(-c2nnc(Nc3ccc(C(=O)N(C)C)cc3)c3ccccc23)cc1	-2.6	7.6%	64.7	5.86µM*	-5.1
